Measurements reported in PubChem BioAssay AID504408 (Broad Institute, 2011).
Screen size: about 300,000 compounds; about 5,200 (1.7%) were called active.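 Rule for the calls: active = mean replicate activation of at least 50% with a set share of replicates each reaching 50%; inconclusive = only one of those two conditions met; inactive = mean below 50% and too few replicates reaching it.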 The list comes from a sample in which actives are over-represented; it also holds similar structures and randomly drawn compounds.

Test: HSF-1 response element luciferase induction – NIH3T3-HGL cells, MG132 stress, luminescence, single point, primary screen (AID 504408);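 note: 0% = median of the neutral control wells and 100% = twice that signal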
Conditions: NIH3T3-HGL HSF-1 luciferase reporter, MG132, 8 h; at 9 µM; stronger effect = higher value; 100% = twice DMSO control signal

activation, inactive:
COc1cccc(CNC(=O)C(=O)NCCC2CCCCN2S(=O)(=O)c2ccc(C)cc2)c1 (stereo not given) -8.41%
Cc1ccc(S(=O)(=O)NCCC(=O)OCC(=O)N(C)c2ccccc2)cc1 2.24%
CN1C(=O)c2ccc(C(=O)Nc3ccc(Br)cn3)cc2C1=O -4.17%
Cc1ccccc1NC(=O)COc1cccc2c1CCNC2=O -1.52%
Cc1cc(CO)nn1-c1ccc([N+](=O)[O-])cc1 -10.6%
CCOC(=O)C1=C(c2ccccc2)NC(=O)NC1c1cc(OCC)c(O)c([N+](=O)[O-])c1 (stereo not given) 29.6%
CC(C)NC(=S)N1CCN(C(c2ccccc2)c2ccccc2)CC1 13.7%
O=C(NCCCNc1ccc([N+](=O)[O-])cc1Cl)c1ccccc1F -9.78%
CC(C)CN(C(=O)COC(=O)c1ccc(Cl)c(N)c1)c1c(N)n(Cc2ccccc2)c(=O)[nH]c1=O -19.5%
CCCNC(=O)c1cnc(-c2ccccc2)nc1-c1ccccc1 23.9%
S=C(Nc1cccc(Cl)c1)Nc1ccc2c(c1)OCCO2 5.58%
CC1(C)O[C@H]2CC(=O)OCC23[C@H]2CC[C@@]4(C)[C@H](c5ccoc5)OC(=O)[C@H]5O[C@]54[C@]2(C)C(=O)C[C@@H]13 (stereo not given in full) 0.574%
COc1cccc(/C=C/c2ccc3ccccc3n2)c1OC(C)=O -16.6%
Cc1csc(=O)n1CC(=O)OCC(=O)N(CC(C)C)c1c(N)n(Cc2ccccc2)c(=O)[nH]c1=O 1.95%
CCOC(=O)c1c(C)nc2c(c1C)c(=O)oc1ccccc12 36.6%
Cc1noc(C)c1COc1ccccc1C(=O)N(C)CC(=O)Nc1cccc(F)c1 -1.32%
Cc1sc2ncnc(N3CCC(C(=O)NNC(=O)c4ccc(F)cc4)CC3)c2c1C -17.9%
COc1ccc2c(c1)C(=O)Nc1cc(Cl)ccc1N2 12.2%
CC(OC(=O)c1ccc(S(=O)(=O)N2CCOCC2)cc1)c1ccccc1 (stereo not given) 13.9%
OCc1ccc(-c2ccccc2)c(-c2ccccc2)c1 -0.0415%
O=C(Nc1c(Br)cc2c(c1Br)Cc1ccccc1-2)C(F)(F)F -5.38%
O=C(NCc1cccnc1)c1cc(S(=O)(=O)N2CCOCC2)c(Cl)cc1Cl -12.2%
CC(=O)CC(CC(=O)NC1CCCCC1)c1ccccc1 (stereo not given) -2.27%
CCS(=O)(=O)c1ccc2oc(SCC(=O)N3c4ccccc4CC3C)nc2c1 (stereo not given) -9.09%
Cc1cccc(OC(=O)c2sc3ncn(C)c(=O)c3c2C)c1 17.3%
CC(C)c1cc(C(=O)N/N=C/C(Br)=C/c2ccccc2)n[nH]1 40.2%
O=S(=O)(O)Oc1c[nH]c2ccccc12 -0.476%
CCOc1ccc(C(C)=O)cc1COC(=O)CN1C(=O)NC2(CCCC2)C1=O -13.7%
COc1ccc(Cc2nnc(SCC(=O)Nc3ccc(C)c(Cl)c3)[nH]c2=O)cc1 -4.89%
CCOc1ccc(N=C2SC(C(=O)O)CC(=O)N2C)cc1 (stereo not given) -0.001%
O=C(Nc1cccnc1Cl)c1cc(-c2ccccc2O)on1 11.3%
COC(=O)c1c(NC(=O)CSc2nncs2)sc2c1CCCCC2 17.2%
COc1ccc(S(=O)(=O)N2CCCCC2)cc1NC(=O)COc1ccccc1 4.76%
CCOc1ccc(NC(=O)CN(C)C(=O)c2c(C)noc2C)cc1OCC 8.14%
CC(=O)N/C(=C\c1ccccc1)C(=O)OC(C)C(=O)N(C)c1ccccc1 (stereo not given) 2.37%
CCOc1ccc(CCNC(=O)COC(=O)CCS(=O)(=O)c2ccc(C)cc2)cc1OCC 1.98%
COc1cccc(COC(=O)C2CCN(S(=O)(=O)c3cccs3)CC2)c1OC 1.63%
O=C(COC(=O)Cn1[nH]c(=O)c2ccccc2c1=O)Nc1c(Cl)cccc1C(F)(F)F -2.68%
Nc1cc(N)nc(SCc2ccc(Cl)cc2)n1 -15.7%
N#CC(=C1SC=CS1)c1nc(-c2ccccc2)cs1 44.5%
Cc1ccc(-c2cc(C(=O)NC3CCN(Cc4ccccc4)CC3)c3ccccc3n2)cc1 11.6%
COc1ccc(C(=O)n2nc(C)c(Br)c2C)cc1OC 6.57%
O=C(CSc1nc(=O)n2ccccc2n1)Nc1ccc2c(c1)OCCO2 -13.2%
C=CCn1c(SCc2ccc(C(=O)NCCO)cc2)nc2ccccc2c1=O -5.63%
CCN(CC)CCn1c2c(c(SCC(=O)Nc3ccc(C(C)C)cc3)nc1=O)CCC2 8.29%
CC(Oc1ccc(F)cc1)C(=O)Nc1ccccc1C(=O)NC1CC1 (stereo not given) 6.2%

activation, active:
Cc1ccc(N/C=C/C(=O)c2ccccc2)cc1C 77.8%
COc1ccc(S(=O)(=O)N2CCOCC2)cc1NC(=O)CSc1ncnc2ccccc12 72.7%
Cc1cc(NC(=O)CSCc2ccccc2C)no1 56.3%
CCOC(=O)C(CCOc1cccc(CC)c1)C(=O)OCC 109%
CCc1cc(C(c2ccccc2OC)N2CCOCC2)c(NC(=O)c2ccccc2)s1 (stereo not given) 68.8%
O=C(NCCCn1ccnc1)c1cc(-c2ccccc2)on1 52.5%
CN(C)CCCn1c(N)c(C#N)c2nc(C#N)c(C#N)nc21 76.2%
CCOc1ccc(S(=O)(=O)NCCSc2ccccc2)cc1 61.2%
O=C(NNC(=S)Nc1ccc(Br)cc1Cl)c1ccco1 59%
CCOC(=O)c1sc(C)c2c1NC(C)(c1cccc3ccccc13)NC2=O (stereo not given) 97.8%
Cc1ccc(CSc2nc3[nH]ncc3c(=O)[nH]2)cc1 87.9%
O=[N+]([O-])c1ccccc1S(=O)(=O)Nc1cccc2cccnc12 144%
Cc1ccc(NNC(=O)c2cccs2)cc1Cl 69.2%
Cc1cccc(Oc2c([N+](=O)[O-])c(=O)n(C)c3ccccc23)c1 110%
